CDC25B-CDK2 inh – human CDC25B-CDK2/CyclinA binding inhibition; P30305+P24941; HTRF CDC25B-CDK2/CyclinA binding, anti-His/anti-Flag; active compounds read high; z-score (test concentration not listed); 94,000 compounds, 0.72% hits; in the data active = z-score above about 3.2
TAR Tat displ – HIV-1 TAR-Tat binding disruption; z-score (no concentration beside the values); HIV-1 TAR RNA, Tat peptide displacement FRET; active compounds read high; AID 1259389; 100,000 compounds, 0.6% hits; active = z-score of 3 or more in at least 2 runs
A number is an active result; i = inactive; nt = no result given. Rows were chosen to be rich in hits. Some 0.93% of all compounds tested hit in one or more screens of this group.

SMILES	CDC25B-CDK2 inh	TAR Tat displ
Cc1cc2c(cc3n2CC(C)(C(=O)NC2CCCCC2)N(C2CCCCC2)C3=O)o1 (stereo unspecified)	nt	i
O=C(C1CCN(c2nn3c(=O)c4c(nc3s2)CCCC4)CC1)N1CCN(c2ccccn2)CC1	nt	i
COc1ccc(Br)cc1C1C(C#N)=C(N)Oc2cc(O)ccc21 (stereo unspecified)	i	i
CCCN1C(=O)c2[nH]nc(-c3ccccc3O)c2C1c1ccc(CC)cc1 (stereo unspecified)	i	i
Cc1ccc2c(c1)c(=O)c(S(=O)(=O)c1ccc(Cl)cc1)cn2C	i	i
COc1ccc(Cl)cc1Nc1ncnc2sc(C(=O)O)c(C)c12	nt	3.9
COc1cc2c(cc1OC)C1=C(C#N)CN(CCc3ccccc3)CN1CC2	i	i
CCC(Nc1c(-c2ccc(C(C)C)cc2)c(=O)c1=O)c1cccs1 (stereo unspecified)	nt	i
O=C(Cn1ncn2nc(-c3cccs3)cc2c1=O)NCc1ccco1	i	i
O=C1CCCN1c1ccc(S(=O)(=O)NC2CCCCC2)cc1	nt	i
O=C(Cc1csc2nc(-c3ccc(Cl)cc3)cn12)NC1CCCC1	nt	i
CN(C(=O)c1noc2c1COc1ccccc1-2)c1ccc(Br)cc1	i	i
COc1cc(-c2oc3cc(O)cc(O)c3c(=O)c2OC[C@@H]2OC(O[C@@H]3O[C@@H](C)[C@H](O)[C@@H](O)[C@H]3O)[C@@H](O)[C@H](O)[C@@H]2O)ccc1O (stereo partly specified)	nt	i
CCn1ccc2cc(S(=O)(=O)N3CCCC(C(=O)NC(C)C)C3)ccc21 (stereo unspecified)	nt	i
O=c1ccc(-c2ccc(Cl)c(S(=O)(=O)N3CCc4ccccc4C3)c2)n[nH]1	nt	i
COc1c(O)cc2c(c1O)[C@@H]1O[C@H](CO)[C@@H](O)[C@H](O)[C@H]1OC2=O	nt	i
Cc1noc(-c2ccc(C)c(S(=O)(=O)Nc3ccc(C)c(F)c3)c2)n1	nt	i
CC1CCC(NC(=O)C2(C)Cn3c(cc4occc43)C(=O)N2Cc2ccco2)CC1 (stereo unspecified)	nt	19.3
O=C1C[C@@H](c2ccc(O)c(O)c2)Oc2c1ccc(O[C@@H]1O[C@H](CO)[C@@H](O)[C@H](O)[C@H]1O)c2O	nt	17.2
CC1CC(C)CN(C(=O)CSC2=Nc3ccccc3C3=NC(Cc4c[nH]c5ccccc45)C(=O)N23)C1 (stereo unspecified)	nt	5.37
COc1cccc(C2CC(=O)N3CN(c4ccc(N(C)C)cc4)CSC3=C2C#N)c1 (stereo unspecified)	7.2	i
COCC1=CC2CC(C1)C[B-]1(C2)Oc2cccc3ccc[n+]1c23 (stereo unspecified)	5.2	nt
O=C(Cn1ncn2cccc2c1=O)N1CCc2ccccc21	i	i
Cc1c(C(=O)O)sc2ncnc(NCc3ccco3)c12	nt	i
N#CC1=C2N=C(N)c3ccccc3N2C2=C(C(=O)CCC2)C1c1c(F)cccc1Cl (stereo unspecified)	9.3	i
SMILES	CDC25B-CDK2 inh	TAR Tat displ
Cc1cn2c(=O)c(S(=O)(=O)N3CCN(c4ccccc4F)CC3)c(C)nc2s1	nt	i
O=C(NC1CCc2ccccc21)c1n[nH]c(=O)c2ccccc12 (stereo unspecified)	i	i
CC(Sc1nc2c(c(=O)[nH]1)CCCC2)C(=O)Nc1ccc(F)cc1 (stereo unspecified)	i	i
Cc1ccc(CS(=O)(=O)c2ncc(Cl)c(C(=O)Oc3ccc(C)cc3)n2)cc1	i	i
COc1ccc(C2=Nc3cccnc3NC(=O)C2)cc1	16	i
O=C(Cn1cnc(S(=O)(=O)N2CCCCC2)c1)NCCC1=CCCCC1	nt	i
COc1cc(Br)c(CC2c3cc(OC)c(OC)cc3CCN2C)cc1OC (stereo unspecified)	nt	i
CC1=NN(c2nc(-c3ccc(Cl)cc3)cs2)C(=O)/C1=C\c1ccc2c(c1)OCO2	6.93	nt
CCOC(=O)c1ccc2c(c1)[C@@H]1C=CC[C@@H]1[C@H](c1ccc(C(=O)O)cc1)N2	i	8
COc1ccc(-n2c(C)c3c(C)nn4cc(-c5ccc(C)o5)cc4c3c2C)cc1	7.22	16.1
Cc1cccc(NC(=O)CS(=O)(=O)c2cccc3nsnc23)n1	nt	i
Brc1ccc(CN2CCc3nc(N4CCN(c5ccccc5)CC4)ncc3C2)cc1	nt	i
CCOC(=O)[C@@H]1Nc2ccc(C(=O)O)cc2[C@@H]2C=CC[C@H]12	15	17
COc1ccc(/C=C/c2cc(O)cc(O[C@@H]3O[C@H](CO)[C@@H](O)[C@H](O)[C@H]3O)c2)cc1O	nt	i
Cn1c(-n2cccc2)c(-c2c(-c3cccc(Cl)c3)[nH]c3c2c(=O)n(C)c(=O)n3C)c(=O)n(C)c1=O	i	i
COCC(=O)N(c1ccc(Cl)cc1)C1C=CS(=O)(=O)C1 (stereo unspecified)	i	i
O=S(=O)(Nc1ccc2c(c1)OCCO2)c1ccc2c(c1)CCN2	nt	i
